# From the supplement of paper PMC12494721
# Counter-ions that a name gives are not always drawn.
# Tests used:
# Details in all cases: incubation time: 27 h, anaerobic, 37 °C;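 for the amine columns active = adjusted P below 0.05 in both replicates with a change the same way and a mean fold change under 0.8 or over 1.25; inactive = the rest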
# [1] = tested on: Clostridium sporogenes DSM 1664; experiment: growth (OD595) fold change vs plate DMSO controls (fold change (ratio)); higher = more growth
# Procedure, shortened: (§1)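 To obtain OD, 595 nm absorbance readings were blank-subtracted, corrected for compound background using 20 µM compound solutions in water, and multiplied by a calibration factor of 5. They came from 96-well mGAM cultures grown anaerobically for 27 h at 37 °C and shaken before reading. Growth is the fold change relative to the median of plate DMSO controls. Two biological replicates were averaged, and fold changes above 1.5 were set to NA.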
# Escherichia coli IAI1 [2] = experiment: as above
# Procedure, shortened: as §1
# [3] = tested on: Klebsiella aerogenes DSM 30053; experiment: as above
# Procedure, shortened: as §1
# [4] = tested on: Ruminococcus gnavus DSM 108212; experiment: as above
# Procedure, shortened: as §1
# [5] = tested on: Klebsiella aerogenes DSM 30053; experiment: fold change of Histamine concentration vs plate DMSO controls (fold change (ratio)); higher = more amine produced, active = hit call of the paper (significant change in both replicates, either direction)
# Procedure, shortened: (§2)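 Using LC–triple-quadrupole MS with dynamic MRM, amines were quantified against external calibration curves and corrected for drift within each batch. Samples were whole anaerobic mGAM cultures of four gut strains, grown 27 h at 37 °C from OD 0.1 before 1:1 dilution, extracted with cold acetonitrile/methanol containing 0.1% formic acid and centrifuged. Compounds were present at 20 µM final (sweeteners at 50 µM final). The numbers are fold changes versus plate DMSO controls, each the mean of 2 biological replicates.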
# [6] = tested on: Clostridium sporogenes DSM 1664; experiment: fold change of Tryptamine concentration vs plate DMSO controls (fold change (ratio)); higher = more amine produced, active = hit call of the paper (significant change in both replicates, either direction)
# Procedure, shortened: as §2
# [7] = tested on: Ruminococcus gnavus DSM 108212; experiment: as above
# Procedure, shortened: as §2
# Escherichia coli IAI1 [8] = experiment: fold change of Putrescine concentration vs plate DMSO controls (fold change (ratio)); higher = more amine produced, active = hit call of the paper (significant change in both replicates, either direction)
# Procedure, shortened: as §2
# [9] = tested on: Klebsiella aerogenes DSM 30053; experiment: as above
# Procedure, shortened: as §2
# Escherichia coli IAI1 [10] = experiment: fold change of Cadaverine concentration vs plate DMSO controls (fold change (ratio)); higher = more amine produced, active = hit call of the paper (significant change in both replicates, either direction)
# Procedure, shortened: as §2
# [11] = tested on: Klebsiella aerogenes DSM 30053; experiment: as above
# Procedure, shortened: as §2
# [12] = tested on: Ruminococcus gnavus DSM 108212; experiment: fold change of 2-Phenylethylamine concentration vs plate DMSO controls (fold change (ratio)); higher = more amine produced, active = hit call of the paper (significant change in both replicates, either direction)
# Procedure, shortened: as §2
SMILES,growth [1],growth (Escherichia coli IAI1 [2]),growth [3],growth [4],fold change of Histamine concentration [5],fold change of Tryptamine concentration [6],fold change of Tryptamine concentration [7],fold change of Putrescine concentration (Escherichia coli IAI1 [8]),fold change of Putrescine concentration [9],fold change of Cadaverine concentration (Escherichia coli IAI1 [10]),fold change of Cadaverine concentration [11],fold change of 2-Phenylethylamine concentration [12]
NS(=O)(=O)c1cc2c(cc1Cl)NC(Cc1ccccc1)NS2(=O)=O (stereo unspecified) [Benzylhydrochlorothiazide] (20 µM),1.04,1.05,0.986,0.982,0.96 (inactive),1.05 (inactive),1.06 (inactive),1.06 (inactive),0.971 (inactive),0.887 (inactive),1.01 (inactive),1.07 (inactive)
CN(C)C/C=C(/c1ccc(Br)cc1)c1cccnc1 [Zimelidine dihydrochloride monohydrate] (20 µM),0.928,0.997,0.991,1.03,1.01 (inactive),1.03 (inactive),0.987 (inactive),0.804 (inactive),0.993 (inactive),1.49 (active),0.978 (inactive),1.04 (inactive)
c1ccc(CC2=NCCN2)cc1 [Tolazoline hydrochloride] (20 µM),1.05,1,0.977,0.841,1.07 (inactive),0.962 (inactive),0.996 (inactive),0.996 (inactive),1.02 (inactive),1.06 (inactive),0.99 (inactive),1 (inactive)
CN1CCCCC1CCN1c2ccccc2Sc2ccc([S+](C)[O-])cc21 (stereo unspecified) [Mesoridazine besylate] (20 µM),1.12,0.991,0.974,0.756,1.1 (inactive),0.992 (inactive),1.02 (inactive),1 (inactive),1.02 (inactive),1.01 (inactive),0.978 (inactive),0.987 (inactive)
CCCN[C@H]1CCc2nc(N)sc2C1 [Pramipexole dihydrochloride] (20 µM),0.931,0.975,1.01,1.01,1.05 (inactive),0.946 (inactive),0.974 (inactive),0.977 (inactive),1.05 (inactive),0.98 (inactive),1.01 (inactive),0.923 (inactive)
CN(Cc1ccc(C(C)(C)C)cc1)Cc1cccc2ccccc12 [Butenafine hydrochloride] (20 µM),1.12,1.04,0.979,0.838,1.11 (inactive),0.918 (inactive),0.96 (inactive),1.05 (inactive),1.01 (inactive),1.02 (inactive),0.992 (inactive),1.03 (inactive)
CCc1c(C)[nH]c2c1C(=O)C(CN1CCOCC1)CC2 (stereo unspecified) [Molindone hydrochloride] (20 µM),0.781,1.07,1,1.1,1.02 (inactive),1.02 (inactive),1.07 (inactive),1.03 (inactive),0.987 (inactive),0.906 (inactive),1.01 (inactive),1.08 (inactive)
CC(=O)[C@H]1CC[C@H]2[C@@H]3C[C@H](C)C4=CC(=O)CC[C@]4(C)[C@H]3[C@@H](O)C[C@]12C [Medrysone] (20 µM),1.08,1.03,1.05,1.03,1.02 (inactive),1.03 (inactive),1.01 (inactive),0.978 (inactive),1 (inactive),1.02 (inactive),0.996 (inactive),1.01 (inactive)
Cc1cc2c(s1)Nc1ccccc1N=C2N1CCN(C)CC1 [Olanzapine] (20 µM),1.16,1.13,1.04,1.19,0.961 (inactive),0.966 (inactive),0.922 (inactive),1.04 (inactive),0.988 (inactive),0.945 (inactive),0.999 (inactive),0.944 (inactive)
CN(C)CCC[C@@]1(c2ccc(F)cc2)OCc2cc(C#N)ccc21 [Escitalopram oxalate] (20 µM),0.99,0.986,1.11,0.828,1.02 (inactive),0.971 (inactive),1.01 (inactive),1.01 (inactive),1.02 (inactive),0.993 (inactive),1.02 (inactive),0.965 (inactive)
N[C@@H](CCC(=O)N[C@@H](CS)C(=O)NCC(=O)O)C(=O)O [Glutathione] (20 µM),1.1,1.04,1.04,1.22,0.965 (inactive),1.1 (inactive),1.01 (inactive),1.04 (inactive),1.01 (inactive),1.03 (inactive),1.01 (inactive),1.02 (inactive)
CC(CNC1CCCCC1)OC(=O)c1ccccc1 (stereo unspecified) [Hexylcaine hydrochloride] (20 µM),1,0.961,1.01,1.02,1.02 (inactive),1.03 (inactive),1.01 (inactive),1 (inactive),0.988 (inactive),0.994 (inactive),0.984 (inactive),1.01 (inactive)
COc1ccc([C@@H]2CC(=O)c3c(O)cc(O[C@@H]4O[C@H](CO[C@@H]5O[C@@H](C)[C@H](O)[C@@H](O)[C@H]5O)[C@@H](O)[C@H](O)[C@H]4O)cc3O2)cc1O [Hesperidin] (20 µM),1.12,1.05,1.06,0.984,0.921 (inactive),1.26 (active),1.01 (inactive),1.01 (inactive),0.934 (inactive),0.986 (inactive),1.02 (inactive),0.982 (inactive)
